From PubChem
In the library only some 2.5% were active in any assay of this set; here they are far more common.
ASK1 primary – inhibitors of human ASK1 kinase; Q99683; AlphaScreen MKK6 phosphorylation by ASK1, luminescence; inhibition, % at 7.44 µM; actives 0.99% (n = 22,000); AID 1159602; in the data active means inhibition above about 35%
Target sequence (Q99683 whole entry, looked up): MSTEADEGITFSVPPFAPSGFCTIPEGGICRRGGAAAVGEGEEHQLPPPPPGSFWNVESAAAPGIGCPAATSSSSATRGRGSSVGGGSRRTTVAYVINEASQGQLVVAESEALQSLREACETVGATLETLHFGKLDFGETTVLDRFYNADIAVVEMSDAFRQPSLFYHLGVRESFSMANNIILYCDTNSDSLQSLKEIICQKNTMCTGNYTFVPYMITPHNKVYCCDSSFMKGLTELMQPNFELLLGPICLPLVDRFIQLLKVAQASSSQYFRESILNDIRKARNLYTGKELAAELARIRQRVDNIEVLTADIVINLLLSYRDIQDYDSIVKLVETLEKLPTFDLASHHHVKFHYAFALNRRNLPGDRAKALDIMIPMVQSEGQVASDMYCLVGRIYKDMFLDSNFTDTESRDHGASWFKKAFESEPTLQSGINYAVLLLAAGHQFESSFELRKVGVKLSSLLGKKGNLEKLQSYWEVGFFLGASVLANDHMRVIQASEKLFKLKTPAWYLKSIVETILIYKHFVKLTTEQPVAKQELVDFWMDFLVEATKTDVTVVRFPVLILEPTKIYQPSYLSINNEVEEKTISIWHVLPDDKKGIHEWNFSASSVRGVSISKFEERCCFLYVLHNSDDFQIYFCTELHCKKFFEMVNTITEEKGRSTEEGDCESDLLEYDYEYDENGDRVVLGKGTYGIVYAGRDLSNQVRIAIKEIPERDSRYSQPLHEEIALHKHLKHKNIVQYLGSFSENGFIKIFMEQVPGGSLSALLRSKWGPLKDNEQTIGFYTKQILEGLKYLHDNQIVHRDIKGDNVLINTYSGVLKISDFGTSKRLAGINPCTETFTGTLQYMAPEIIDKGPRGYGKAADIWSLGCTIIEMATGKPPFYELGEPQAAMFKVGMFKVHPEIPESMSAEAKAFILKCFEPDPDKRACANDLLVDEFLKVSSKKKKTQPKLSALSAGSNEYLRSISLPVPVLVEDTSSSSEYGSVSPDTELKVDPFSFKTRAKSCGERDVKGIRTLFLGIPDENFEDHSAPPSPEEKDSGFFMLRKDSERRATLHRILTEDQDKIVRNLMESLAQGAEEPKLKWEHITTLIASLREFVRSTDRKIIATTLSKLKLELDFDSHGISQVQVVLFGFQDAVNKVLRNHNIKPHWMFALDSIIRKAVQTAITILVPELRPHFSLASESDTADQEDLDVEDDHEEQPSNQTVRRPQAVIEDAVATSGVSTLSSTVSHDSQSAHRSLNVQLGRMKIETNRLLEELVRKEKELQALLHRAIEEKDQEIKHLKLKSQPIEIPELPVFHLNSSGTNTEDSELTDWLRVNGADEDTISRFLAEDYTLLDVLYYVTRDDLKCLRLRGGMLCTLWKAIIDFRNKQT
ULK1 primary – inhibitors of human ULK1 kinase; AlphaScreen Atg13 phosphorylation by ULK1, luminescence; inhibition, % at 5.96 µM; actives 1.9% (n = 30,000); AID 1259251; in the data active means inhibition above about 43%
Large screens that a line does not name were inactive.

CCOc1ccc(CC(=O)NCCS(=O)(=O)N2CCN(c3ccccc3F)CC2)cc1	none (no result: ASK1 primary)
c1ccc(OCCNc2cc(-c3csc4ccccc34)ncn2)cc1	none
COc1cc(Nc2cc(Nc3ccc(NC(C)=O)cc3)ncn2)cc(OC)c1OC	none
CC(=O)Nc1ccc(Nc2nc(-c3ccc(C(=O)NC4CC4)cc3)ncc2C)cc1	none
c1ccc(OCCNc2nc(Nc3ccc4ncccc4c3)nc3nc[nH]c23)cc1	none
O=C(NCCCN1CCCC1=O)c1ccnc(Nc2nccc3ccccc23)c1	none
CC(C)N(CCNC(=O)c1cccc(NCCCN2CCCC2=O)c1)C(C)C	none
O=C(Nc1ccc(N2CCOCC2)cc1)c1ccnc(NCc2ccc3c(c2)OCO3)c1	ULK1 primary 44.6
CCN(CC)c1nc(NCCc2ccc(OC)cc2)nc(Nc2nc3ccccc3n2C)n1	none
OC1CCC(Nc2nc(Nc3ccccc3)c3ncn(-c4ccsc4)c3n2)CC1 (stereo unspecified)	none
O=C(Nc1ccc(N2CCOCC2)cc1)c1cccc(-n2cc(Nc3nnnn3-c3ccccc3Cl)cn2)c1	none
N#Cc1ccc(Nc2ncc(Cl)c(Nc3ccccc3C(N)=O)n2)cc1	ULK1 primary 46
O=C(Cc1ccccc1)Nc1cnn(-c2cccc(C(=O)Nc3ccc(-n4ccnc4)cc3)c2)c1	none
CC(C)n1cnc2c(Nc3ccc(N4CCOCC4)cc3)nc(NCCCN3CCCC3=O)nc21	none
Cc1ncn(-c2ccc(Nc3ncc4cccc(-c5cn[nH]c5)c4n3)cc2)n1	ULK1 primary 44
Cc1ccc(OC(=O)c2cccnc2C(F)(F)F)c([N+](=O)[O-])n1	none (no result: ASK1 primary)
Cc1ncn(-c2ccc(Nc3ncc4cccc(-c5nc6ccccc6s5)c4n3)cc2)n1	none
COc1ccc(Nc2nc(NCCc3ccccn3)c3[nH]cnc3n2)cc1	none
c1ccc(Nc2cc(Nc3ccncn3)ncn2)cc1	ULK1 primary 46
CN(C)c1cccc(Nc2nccc(NC3CC3)n2)c1	none
Cn1c(=O)cc(NCc2ccncc2)n(Cc2cccc(C(F)(F)F)c2)c1=O	none (no result: ASK1 primary)
O=C(NCc1cccc(C(F)(F)F)c1)c1ccc2nc(N3CCc4ccccc4C3)sc2c1	none
NC(CO)C(=O)NNCc1ccc(O)c(O)c1O (stereo unspecified)	ULK1 primary 65 (no result: ASK1 primary)
c1cncc(CNc2nc(NC3CC3)c3[nH]cnc3n2)c1	none
NC(=O)c1ccccc1Nc1nc(Nc2ccc(N3CCOCC3)c(F)c2F)ncc1Cl	none
CC(C)n1cnc2c(Nc3ccc4c(c3)OCO4)nc(Nc3ccc(-n4ccnc4)cc3)nc21	ULK1 primary 55.0
COc1cc(Nc2cc(Nc3ccncn3)ncn2)cc(OC)c1OC	ULK1 primary 43
C[C@@H](NCCCc1cccc(C(F)(F)F)c1)c1cccc2ccccc12	none (no result: ASK1 primary)
CC(=O)Oc1c(C)c(C)c2c(c1C)CCC(C)(CCCC(C)CCCC(C)CCCC(C)C)O2 (stereo unspecified)	none (no result: ASK1 primary)
CCN(CC)C(=O)C1CCCN(c2cccc(C(=O)NCCN3CCOCC3)n2)C1 (stereo unspecified)	none
Cc1ncn(-c2ccc(Nc3ncc4cccc(-c5ccncc5F)c4n3)cc2)n1	ULK1 primary 51
Cc1c(C)c2c(c(C)c1OC(=O)CCC(=O)O)CC[C@@](C)(CCC[C@H](C)CCC[C@H](C)CCCC(C)C)O2	ULK1 primary 73 (no result: ASK1 primary)
COc1ccc(Nc2nc(Nc3ccc(OCCN4CCCCC4)cc3)c3ncn(C(C)C)c3n2)cc1	ULK1 primary 57
COc1cccc(CNC(=O)Nc2ccc(-c3cn[nH]c3)c(F)c2)c1	none
COc1ccc(CCNC(=O)c2ccnc(Nc3ncccn3)c2)cc1	none
CN(C)c1cccc(Nc2nc(NC3CCN(Cc4ccccc4)CC3)c3ncn(Cc4ccc(C(F)(F)F)cc4)c3n2)c1	ULK1 primary 44
O=C(O)c1ccc(OCCN2CCCCC2)cc1	none (no result: ASK1 primary)
COc1cc(Nc2nc(Nc3nccc4ccccc34)nc3c2ncn3C(C)C)cc(OC)c1OC	none
CNC(=O)c1cncnc1Nc1cc(NC(=O)Cc2ccc(OC)cc2)ncc1C(F)(F)F	none
CCOc1nc2cccc(C(=O)OC(C)OC(=O)OC3CCCCC3)c2n1Cc1ccc(-c2ccccc2-c2nn[nH]n2)cc1 (stereo unspecified)	ULK1 primary 53.1 (no result: ASK1 primary)
Cc1ncn(-c2ccc(Nc3ncc4cccc(-c5cnn(CCN6CCOCC6)c5)c4n3)cc2)n1	ULK1 primary 63
Cc1cc(O)c2c(c1)Cc1cccc(O)c1C2=O	ULK1 primary 44 (no result: ASK1 primary)
c1ccc(Nc2nc(Nc3ccc4ncccc4c3)nc3nc[nH]c23)cc1	none
O=C(O)Cc1ccc(Nc2nccc(-c3ccccc3)n2)cc1	none
CC(=O)Nc1ccc(O)cc1	none (no result: ASK1 primary)
CN1CCN(c2ncn(-c3ccc(Nc4ncc(F)c(-c5cccc(N6CCOCC6)c5)n4)cc3)n2)CC1	none
Cc1ncn(-c2ccc(Nc3ncc4ccnc(-c5ccccc5)c4n3)cc2)n1	none
CCCNC(=O)c1cnc(N2CCN(c3ccccn3)CC2)s1	none
c1ccc2[nH]ccc2c1	ULK1 primary 83 (no result: ASK1 primary)
Cn1cc(-c2nc(Nc3ccc(-n4cnc(N5CCC(O)CC5)n4)cc3)ncc2F)cn1	ULK1 primary 58
O=C(Nc1ccc2c(c1)OCO2)c1cccc(Nc2ccc(-n3ccnc3)cc2)c1	none
Cc1nc(C)n(-c2ccc(Nc3nccc(-c4cc(F)cc(-c5cnn(C)c5)c4)n3)cc2)n1	none
CCNc1nc(NCCc2ccc(O)cc2)c2[nH]cnc2n1	none
CN(C)c1cccc(Nc2ccc(-n3cc(CC(=O)Nc4ccccc4)c4ccccc43)nn2)c1	none
Cc1ccc(-c2cccc3cnc(Nc4cccc(C(=O)N5CCN(C)CC5)c4)nc23)cn1	ULK1 primary 62
NC(=O)c1ccccc1Nc1cc(NC(=O)Cc2ccc(F)c(F)c2)ncc1C(F)(F)F	none
COc1ccc2nc(-c3cccc(-n4cc(NC(=O)Nc5cccc(C)c5)cn4)c3)[nH]c2c1	none
Cn1nccc1Nc1ccc(-n2cc(CC(=O)Nc3ccc(N4CCOCC4)cc3)c3ccccc32)nn1	ULK1 primary 49
CNC(=O)c1ccccc1Nc1cc(NC(=O)C(OC)c2ccccc2)ncc1C(F)(F)F (stereo unspecified)	none
CC(=O)Nc1ccc(Nc2nc(Nc3ccncc3)nc3c2ncn3C(C)C)cc1	ULK1 primary 66
Cc1cccc(CC(=O)Nc2cnn(-c3cccc(C(=O)Nc4nc(C)cs4)c3)c2)c1	none
COc1ccc(CNc2nc(Nc3ccc(OC)cc3)nc3c2ncn3C(C)C)cc1	none
CC(C)Cc1ccc(CC(=O)O)cc1	none (no result: ASK1 primary)
CC(C)n1cnc2c(Nc3ccc4c(c3)OCO4)nc(Nc3ccccc3)nc21	none
O=C(NCc1ccccc1)c1ccc2cncc(-c3ccccc3)c2n1	ULK1 primary 74 (no result: ASK1 primary)
O=C(Cc1ccccc1)Nc1ccc(I)cc1	none (no result: ASK1 primary)
O=C(Nc1ccc(N2CCOCC2)cc1)c1ccnc(Nc2ccncc2)c1	ULK1 primary 48.7
CNC(=O)c1cc(F)ccc1Nc1cc(Nc2cc(-c3cncnc3)nc(C)n2)ncc1C(F)(F)F	ULK1 primary 58
Cn1cc(-c2cccc3cnc(NC4CCN(C(=O)N5CCCC5)C4)nc23)cn1 (stereo unspecified)	none
c1cnc2ccc(Nc3nc(NC4CC4)c4[nH]cnc4n3)cc2c1	ULK1 primary 64.2
COCCNc1cc(-c2cccc(C(F)(F)F)c2)nc(-c2ccncc2)n1	none (no result: ASK1 primary)
Cc1ncn(-c2ccc(Nc3ncc4cccc(-c5cncnc5)c4n3)cc2)n1	none
